{
  "source": "paper PMC7819943",
  "about": "“Rice protein-binding microarrays: a tool to detect cis-acting elements near promoter regions in rice”",
  "note": "Whole data set: some 35,000 sequences, median “fluorescence intensity (a.u.)” near 10,000, cut for the highest 2% near 52,000. For the sample, the highest values were picked, then their nearest neighbours and some sequences at random.",
  "data": [
    {"molecular_target": "T1, OsWOX13 (Oryza sativa, UniProt Q5QMM3 1-267)", "T1 sequence": "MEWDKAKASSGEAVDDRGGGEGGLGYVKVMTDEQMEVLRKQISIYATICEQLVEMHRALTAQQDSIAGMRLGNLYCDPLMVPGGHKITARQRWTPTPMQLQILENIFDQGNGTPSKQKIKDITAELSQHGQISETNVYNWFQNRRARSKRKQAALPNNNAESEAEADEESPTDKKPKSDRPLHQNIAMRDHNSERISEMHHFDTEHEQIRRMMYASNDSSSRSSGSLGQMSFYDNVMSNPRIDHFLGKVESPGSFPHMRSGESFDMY", "experiment": "protein-binding microarray (RPBM); PBS, 2% BSA, 51.3 ng/ul salmon testes DNA, 50 uM zinc acetate, 200 nM TF, 25 C, 1 h; high values mean tight binding", "settings": "protein: recombinant; tags: N-terminal polyhistidine and DsRed monomer fusion (pET32a); label: CyDye5-dUTP incorporated in the synthesized complementary strand; 3' TTTTT single-stranded linker to array surface; dsDNA, one strand shown", "procedure,_shortened": "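An Axon 4000B scanner gave the binding signal as per-feature fluorescence intensity in arbitrary units. This followed washing of a custom Agilent array that had been incubated for 1 h at 25 °C with 200 nM protein in PBS, 2% BSA, salmon testes DNA and 50 µM zinc acetate. The proteins were transcription factors fused at the N-terminus to polyhistidine and DsRed, expressed in E. coli BL21-CodonPlus and purified on Ni–NTA.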", "values": [
      {"sequence": "ATTAGGTGTTTCCAGTTAATTAAAGTCATGTAGTACGGATCGGAGTCACCTAGTGCAG", "binding signal": "3680 fluorescence intensity (a.u.)"},
      {"sequence": "GACTAAATTTTAATCCCTATCACATCGGATATTTGACACTCGGAGTCACCTAGTGCAG", "binding signal": "7230 fluorescence intensity (a.u.)"},
      {"sequence": "TTGATTGATCTTTGGTTGGATGGATGCTTGATGATGTGCTCGGAGTCACCTAGTGCAG", "binding signal": "31900 fluorescence intensity (a.u.)"},
      {"sequence": "TTTATAACATTGTTAATTGATTAGGCATGCAATGCCATATCGGAGTCACCTAGTGCAG", "binding signal": "32300 fluorescence intensity (a.u.)"},
      {"sequence": "TTTCAGTTATTTCCTAATTATATTTCTATATGGACTTAGTCGGAGTCACCTAGTGCAG", "binding signal": "9980 fluorescence intensity (a.u.)"},
      {"sequence": "CATAAATTAATTTGTTCACGTCACATTATATACAGTTGTACGGAGTCACCTAGTGCAG", "binding signal": "55000 fluorescence intensity (a.u.)"},
      {"sequence": "TTAATCACTGGTAATTATAGATTTATAGGTGATTAATCACCGGAGTCACCTAGTGCAG", "binding signal": "17900 fluorescence intensity (a.u.)"},
      {"sequence": "CTCCTAATTTAGTCACTTATGGAGCTCTGATAGCTGGATGCGGAGTCACCTAGTGCAG", "binding signal": "14200 fluorescence intensity (a.u.)"},
      {"sequence": "AACTAATTGTTTCTTCAGACTTCTTCAGAGCATTCTCCAGCGGAGTCACCTAGTGCAG", "binding signal": "36800 fluorescence intensity (a.u.)"},
      {"sequence": "AGGTTGATTAACTGTTTCATGAATTTGGTATGTTTGCAGTCGGAGTCACCTAGTGCAG", "binding signal": "53300 fluorescence intensity (a.u.)"},
      {"sequence": "CCGGTCTCCAAATCTTTATTAATTGCTTCCTCAAAACCCCCGGAGTCACCTAGTGCAG", "binding signal": "3980 fluorescence intensity (a.u.)"},
      {"sequence": "TTTAAGATCATGATTAACATGACATTGAAGCATTACCACGCGGAGTCACCTAGTGCAG", "binding signal": "5610 fluorescence intensity (a.u.)"},
      {"sequence": "GCTTAATTAGCTTGTATTTAGTTGGTTAATTTAGTGTTGTCGGAGTCACCTAGTGCAG", "binding signal": "43600 fluorescence intensity (a.u.)"},
      {"sequence": "ATTTGTATAATTGGAACCATGCCATTCCAACACAACAAAACGGAGTCACCTAGTGCAG", "binding signal": "6320 fluorescence intensity (a.u.)"},
      {"sequence": "ATTAATTATCAGTGAGCACAAGCCTGGCATGTAAATCATGCGGAGTCACCTAGTGCAG", "binding signal": "24800 fluorescence intensity (a.u.)"},
      {"sequence": "TTGACATCATCATTGACGTGATAGATATAGTATATTAGACCGGAGTCACCTAGTGCAG", "binding signal": "17000 fluorescence intensity (a.u.)"},
      {"sequence": "TTTTATAATGATACTTAATTAATCATGTGCTAATAATCACCGGAGTCACCTAGTGCAG", "binding signal": "9330 fluorescence intensity (a.u.)"},
      {"sequence": "ATTTCAGATTGGGTTATTTGAGAGCTAAATTTCTAATGTACGGAGTCACCTAGTGCAG", "binding signal": "4680 fluorescence intensity (a.u.)"},
      {"sequence": "TTTTGATTTGCCACATTTGCAGTGGCATGGATCCAATTAACGGAGTCACCTAGTGCAG", "binding signal": "15000 fluorescence intensity (a.u.)"},
      {"sequence": "GTGATGAGTGATGACCCGGAGAATGAGAGAGGCGACTGTGCGGAGTCACCTAGTGCAG", "binding signal": "3800 fluorescence intensity (a.u.)"},
      {"sequence": "TATCTGATGAGAGCAGATTGCCACACATCACAGCATGCAGCGGAGTCACCTAGTGCAG", "binding signal": "10300 fluorescence intensity (a.u.)"},
      {"sequence": "TGTGATTAAATGATTCCTCCAGTGCTATATGCCTATATAACGGAGTCACCTAGTGCAG", "binding signal": "17500 fluorescence intensity (a.u.)"},
      {"sequence": "CGGCGTTAATTGTCCTTCGATCCATTATTACAGAAACACTCGGAGTCACCTAGTGCAG", "binding signal": "15400 fluorescence intensity (a.u.)"},
      {"sequence": "ATCCGATTAATTAATTTGATTTAATGTAATGTAATTAGGGCGGAGTCACCTAGTGCAG", "binding signal": "64600 fluorescence intensity (a.u.)"},
      {"sequence": "TCGTAAATTTAAATCCATAGATTTAAGGAATACTTAGGCTCGGAGTCACCTAGTGCAG", "binding signal": "25900 fluorescence intensity (a.u.)"},
      {"sequence": "TTTATTGATTGAGAGGAACTATCTACCTCTGTAATGACATCGGAGTCACCTAGTGCAG", "binding signal": "46600 fluorescence intensity (a.u.)"},
      {"sequence": "TGATAGATGGAAAATAAATTGGTAAAATTAGTAGATGGGACGGAGTCACCTAGTGCAG", "binding signal": "39700 fluorescence intensity (a.u.)"},
      {"sequence": "ATTAATTGATGCTTTGCTTGATTACTTGAGTCAGATCCAGCGGAGTCACCTAGTGCAG", "binding signal": "63200 fluorescence intensity (a.u.)"},
      {"sequence": "GATAACGTGGCCAAATTATATCAGACGTTCATGTTTAGATCGGAGTCACCTAGTGCAG", "binding signal": "5800 fluorescence intensity (a.u.)"},
      {"sequence": "TTTTACTATAACGTTTGATCATTTGTGTTATTTAAATTTTCGGAGTCACCTAGTGCAG", "binding signal": "4170 fluorescence intensity (a.u.)"},
      {"sequence": "CACCTGACTGATTGGATTGGTATCGATCCAAGCCTATCAGCGGAGTCACCTAGTGCAG", "binding signal": "57100 fluorescence intensity (a.u.)"},
      {"sequence": "GGATTAAATTATCAAATAGATTTGGCTGCCATGATGGCACCGGAGTCACCTAGTGCAG", "binding signal": "42600 fluorescence intensity (a.u.)"},
      {"sequence": "TACGCCTGATTGGATCCCCACCCCTATCTCCACTGACTGTCGGAGTCACCTAGTGCAG", "binding signal": "34100 fluorescence intensity (a.u.)"},
      {"sequence": "ATCAATTTTAAAATTAAATTTTAATTTTAAATTTTGAATTCGGAGTCACCTAGTGCAG", "binding signal": "26900 fluorescence intensity (a.u.)"},
      {"sequence": "TTTTGTGATAGATTTTATATTAAATATATAGTTTTGTTTTCGGAGTCACCTAGTGCAG", "binding signal": "23400 fluorescence intensity (a.u.)"},
      {"sequence": "CTAATTGAATAATCAAAATTTTAATCTTTGGTCGATAATGCGGAGTCACCTAGTGCAG", "binding signal": "63700 fluorescence intensity (a.u.)"},
      {"sequence": "GGGTCAGGGTGGGCGTGGATTGATATTTTAATACGAATAACGGAGTCACCTAGTGCAG", "binding signal": "10800 fluorescence intensity (a.u.)"},
      {"sequence": "TACACTGATTAGTGGATGATGATATAGTATCTTTGTATGTCGGAGTCACCTAGTGCAG", "binding signal": "45600 fluorescence intensity (a.u.)"},
      {"sequence": "ACTTATATTCTTTAACTTATGATTGGAGGTATATACTATACGGAGTCACCTAGTGCAG", "binding signal": "5760 fluorescence intensity (a.u.)"},
      {"sequence": "AAACAGACAAACTACACTAATTGTGATGACTCTGGATTTTCGGAGTCACCTAGTGCAG", "binding signal": "8340 fluorescence intensity (a.u.)"},
      {"sequence": "TTGCTAATGACGGATTAATTAGGCTTAATAAATTCGTCTCCGGAGTCACCTAGTGCAG", "binding signal": "33900 fluorescence intensity (a.u.)"},
      {"sequence": "AGATGCTGATTGGTTGCGAACTATCTGTTCAATTTGCATCCGGAGTCACCTAGTGCAG", "binding signal": "46300 fluorescence intensity (a.u.)"},
      {"sequence": "ATACATTGATTAATCAGCCAGCCAGCCAGCCAGCCACTGACGGAGTCACCTAGTGCAG", "binding signal": "28700 fluorescence intensity (a.u.)"}
    ]}
  ]
}
